Laboratory results reported in PubChem BioAssay (NCATS).
Inconclusive results are not listed. Where a call stands in place of a potency, no number is given. The source made the active and inactive calls. Calls follow the shape of the full dose curve.

experiment: Cytotoxicity counterscreen for inhibitors of SARS-CoV-2 cell entry (AID 1645845); conditions: cell viability (SARS-CoV-2 entry assay cells); series mostly up to 57.1 µM; also: nearly all actives have a fitted effect of over 50% in size
Method in brief: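 Expi293F/hACE2 cells seeded overnight; cpd pin-transferred in DMSO, 1 h preincubation, + media, 48 h 37 C 5% CO2; ATPLite 1step luminescence; normalized to cells and no cells.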
Potency is read from the fitted curve at half-maximal effect.

SMILES	Potency
C#C[C@]1(O)CC[C@H]2[C@@H]3CCC4=Cc5oncc5C[C@]4(C)[C@H]3CC[C@@]21C	inactive
OC(CCN1CCCC1)(c1ccccc1)C1CCCCC1 (stereo not given)	inactive
COc1cc2nc(N3CCN(C(=O)c4ccco4)CC3)nc(N)c2cc1OC	inactive
CCc1nc(N)nc(N)c1-c1ccc(Cl)cc1	14.1 µM (active)
CC(C)C1CCC(C(=O)N[C@H](Cc2ccccc2)C(=O)O)CC1 (stereo not given in full)	inactive
Nc1cccc2c1CN(C1CCC(=O)NC1=O)C2=O (stereo not given)	inactive
CC(=O)N(O)CCCCCNC(=O)CCC(=O)N(O)CCCCCNC(=O)CCC(=O)N(O)CCCCCN	25.1 µM (active)
Cc1ccccc1C(OCCN(C)C)c1ccccc1 (stereo not given)	inactive
CN(C)CC/C=C1\c2ccccc2COc2ccccc21	inactive
CC(=O)O[C@]1(C(C)=O)CC[C@H]2[C@@H]3C=C(Cl)C4=CC(=O)[C@@H]5C[C@@H]5[C@]4(C)[C@H]3CC[C@@]21C	inactive
O=C(O)c1cn(C2CC2)c2cc(N3CCNCC3)c(F)cc2c1=O	inactive
Nc1nc(N)c2nc(-c3ccccc3)c(N)nc2n1	inactive
CN(C)c1cc(NC(=O)CNC(C)(C)C)c(O)c2c1C[C@@H]1C[C@H]3[C@H](N(C)C)C(=O)C(C(N)=O)=C(O)[C@@]3(O)C(=O)C1=C2O	inactive
CCOC(=O)C1=C(C)NC(C)=C(C(=O)OC)C1c1cccc(Cl)c1Cl (stereo not given)	inactive
CC(C)NCC(O)COc1cccc2[nH]ccc12 (stereo not given)	inactive
COC(=O)C1=C(C)NC(C)=C(C(=O)OCCN(C)Cc2ccccc2)C1c1cccc([N+](=O)[O-])c1 (stereo not given)	inactive
CC(=O)O[C@@]12CO[C@@H]1C[C@H](O)[C@@]1(C)C(=O)[C@H](O)C3=C(C)[C@@H](OC(=O)[C@H](O)[C@@H](NC(=O)OC(C)(C)C)c4ccccc4)C[C@@](O)([C@@H](OC(=O)c4ccccc4)[C@H]21)C3(C)C	8.91 µM (active)
CO[C@H]1C=CO[C@@]2(C)Oc3c(C)c(O)c4c(O)c(c(/C=N/N5CCN(C)CC5)c(O)c4c3C2=O)NC(=O)/C(C)=C\C=C[C@H](C)[C@H](O)[C@@H](C)[C@@H](O)[C@@H](C)[C@H](OC(C)=O)[C@@H]1C	inactive
COc1cc2nc(N3CCN(C(=O)C4COc5ccccc5O4)CC3)nc(N)c2cc1OC (stereo not given)	inactive
CS(=O)(=O)CCNCc1ccc(-c2ccc3ncnc(Nc4ccc(OCc5cccc(F)c5)c(Cl)c4)c3c2)o1	inactive

SMILES	Potency
CCCNC(=O)NS(=O)(=O)c1ccc(Cl)cc1	inactive
O=c1n(CCCN2CCN(c3cccc(Cl)c3)CC2)nc2ccccn12	inactive
C=C(c1ccc(C(=O)O)cc1)c1cc2c(cc1C)C(C)(C)CCC2(C)C	inactive
CNCCCC1c2ccccc2C=Cc2ccccc21	inactive
COCCCC/C(=N\OCCN)c1ccc(C(F)(F)F)cc1	inactive
OCCN(CCO)c1nc(N2CCCCC2)c2nc(N(CCO)CCO)nc(N3CCCCC3)c2n1	inactive
CCc1ccc(CCOc2ccc(CC3SC(=O)NC3=O)cc2)nc1 (stereo not given)	inactive
O=C(CCCN1CCC(O)(c2ccc(Cl)cc2)CC1)c1ccc(F)cc1	inactive
C[C@H]1c2cccc(O)c2C(O)=C2C(=O)[C@]3(O)C(O)=C(C(N)=O)C(=O)[C@@H](N(C)C)[C@@H]3[C@@H](O)[C@@H]21	inactive
CCN(C)C(=O)Oc1cccc([C@H](C)N(C)C)c1	inactive
Cc1onc(-c2c(Cl)cccc2Cl)c1C(=O)N[C@@H]1C(=O)N2[C@@H]1SC(C)(C)[C@@H]2C(=O)O	inactive
CCC[C@H](N[C@@H](C)C(=O)N1[C@H](C(=O)O)C[C@@H]2CCCC[C@@H]21)C(=O)OCC	inactive
COC(=O)C(c1ccccc1Cl)N1CCc2sccc2C1 (stereo not given)	inactive
CN(C)CCc1c[nH]c2ccc(C[C@H]3COC(=O)N3)cc12	inactive
OCCOCCN1CCN(C(c2ccccc2)c2ccc(Cl)cc2)CC1 (stereo not given)	inactive
COC(=O)N[C@H](C(=O)N[C@@H](Cc1ccccc1)[C@@H](O)CN(Cc1ccc(-c2ccccn2)cc1)NC(=O)[C@@H](NC(=O)OC)C(C)(C)C)C(C)(C)C	inactive
CC[C@@]1(O)C(=O)OCc2c1cc1n(c2=O)Cc2cc3c(CN(C)C)c(O)ccc3nc2-1	inactive
CCC(C)n1ncn(-c2ccc(N3CCN(c4ccc(OC[C@H]5CO[C@](Cn6cncn6)(c6ccc(Cl)cc6Cl)O5)cc4)CC3)cc2)c1=O (stereo not given in full)	inactive
CN1CCC[C@@H]1Cc1c[nH]c2ccc(CCS(=O)(=O)c3ccccc3)cc12	inactive
CCCN(CCc1cccs1)[C@H]1CCc2c(O)cccc2C1	inactive
